Structures are written as SMILES. “And” between values parts separate entries of the source, which are not always exact repeats. Equal values may be shown once. Records with an inconclusive call do not appear. Where a call stands in place of a potency, no number is given. The source made the active and inactive calls. Unless noted, the call rests on the fitted dose curve; in most records, active means well fitted activation curve with a large enough effect in the repeat runs; inconclusive means weak or mixed curves; inactive means no such curve, though single readings can be large or run the other way.
Further: nearly all actives have a fitted effect of over 15% in size.

A short description of one assay: qHTS assay for small molecule agonists of the p53 signaling pathway (AID 651631; calls by dose curve). The conditions noted are these: HCT-116 p53RE-bla reporter, beta-lactamase FRET ratio, 16 h; series mostly up to 73.3 µM. A digest of the protocol:
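Fluorescence intensity from cleaved LiveBLAzer B/G substrate (2 h, room temperature) served as the signal. Beforehand, HCT-116 reporter cells bearing p53 response elements were treated 16 h at 37 °C with DMSO-dissolved compounds.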
A general note: qHTS replaces the single test concentration by a dilution series.
`CC(=O)Oc1c(C)c(C)c2c(c1C)CC[C@@](C)(CCC[C@H](C)CCC[C@H](C)CCCC(C)C)O2`: the Potency result was “inactive”. Take `CN1CCOCC1`: the Potency entry was “inactive”. For the compound `NCCN`, the Potency result was “inactive”.

A further assay can be described thus: qHTS assay for small molecules that induce genotoxicity in human embryonic kidney cells expressing luciferase-tagged ATAD5 (AID 651632). Further: potency means the concentration at half of the fitted maximal effect. The conditions noted are these: HEK293T ATAD5-luciferase induction, 16 h; series mostly up to 83.3 µM. The gist of the method:
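Genotoxicity read-out via ATAD5-luciferase: HEK293T cells, 16 hr compound incubation at 37C, Amplite detection.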
`CCCCCCC(C)O` (configuration not stated): the Potency result was “inactive”. Same read-out and setting: under `C1COCCN1` stands “inactive”.

Take `CCCCCC1C(=O)CCC1CC(=O)OC` (configuration not stated): the Potency entry is “inactive”. The same measure, in the same setting: under `O=Cc1ccccc1C=O` stands 11.9 µM (active). `OCCNCCO`: the Potency result is “inactive”. On to `CN(C)CCCN1c2ccccc2Sc2ccc(Cl)cc21`, for which the Potency entry was “inactive”. Consider `OC[C@H]1O[C@@H]2O[C@H]3[C@H](O)[C@@H](O)[C@@H](O[C@H]4[C@H](O)[C@@H](O)[C@@H](O[C@H]5[C@H](O)[C@@H](O)[C@@H](O[C@H]6[C@H](O)[C@@H](O)[C@@H](O[C@H]7[C@H](O)[C@@H](O)[C@@H](O[C@H]1[C@H](O)[C@H]2O)O[C@@H]7CO)O[C@@H]6CO)O[C@@H]5CO)O[C@@H]4CO)O[C@@H]3CO`, for which the Potency result is “inactive”. Take `Nc1ccc2c(c1)C(=O)c1ccccc1C2=O`: the Potency was 4.77 µM (active) and 7.7 µM (active). In the case of `O=C(O)CCCCCCCCCCCC(=O)O`, the Potency entry was “inactive”. As for `O=C(O)COCCN1CCN(C(c2ccccc2)c2ccc(Cl)cc2)CC1` (configuration not stated), the Potency entry was “inactive”. As for `COc1ccc(-c2coc3cc(O)cc(O)c3c2=O)cc1`, the Potency was 1.38 µM (active) and 3.86 µM (active).

Take `C=C[C@@]1(C)CC(=O)[C@]2(O)[C@@]3(C)[C@@H](O)CCC(C)(C)[C@@H]3[C@H](O)[C@H](OC(C)=O)[C@@]2(C)O1`: the Potency was 266 nM (active) and 122 nM (active). For `C1CN(SSN2CCOCC2)CCO1`, the Potency entry is “inactive”.

`CCC(=O)O[C@H]1[C@H](O[C@@H]2[C@@H](C)[C@H](O[C@H]3C[C@@](C)(OC)[C@@H](O)[C@H](C)O3)[C@@H](C)C(=O)O[C@H](CC)[C@@](C)(O)[C@H](O)[C@@H](C)C(=O)[C@H](C)C[C@@]2(C)O)O[C@H](C)C[C@@H]1N(C)C`: the Potency result was “inactive”.

The values are drawn from PubChem BioAssay (Tox21).
